{"source": "PubChem BioAssay (Tox21)", "note": "Records with an inconclusive call do not appear. Entries that show only a call come without a potency. Calls of active or inactive are those of the source. Calls follow the shape of the dose curve; as a rule, active = well fitted cell-killing curve with a large enough effect in the repeat runs (not every such curve was filed as active); inconclusive = weak or mixed curves, or effect the other way; inactive = no such curve, though single readings can be large or run the other way."}
{"test": "qHTS assay to identify small molecule antagonists of the farnesoid-X-receptor (FXR) signaling pathway - cell viability counter screen (AID 743221); also: nearly all actives have a fitted effect of over 50% in size", "conditions": "FXR-bla HEK293T viability, CellTiter-Glo luminescence, 16 h; series mostly up to 62.6 µM; activity change, negative = cytotoxicity: at the top concentration", "from_the_text": "National Center for Advancing Translational Sciences [NCATS]\nNIH Chemical Genomics Center [NCGC]\nU.S. Environmental Protection Agency [EPA]\nNational Institutes of Environmental Health Sciences [NIEHS]\nNational Toxicology Program [NTP]\nU.S. Food and Drug Administration [FDA]\nThe farnesoid-X-receptor (FXR), a nuclear hormone receptor, is highly expressed in liver, intestine, kidney and adrenal cortex. Natural ligands of FXR are the bile acids (Cholic acid, Chenodeoxy cholic acid etc). FXR is an important regulator of diverse metabolic pathways, including the bile acid homeostasis, lipid and glucose metabolisms. FXR regulates the expression of target genes by binding either as a monomer or as a heterodimer with the retinoid X receptor (RXR). Numerous studies have reported that FXR exerts protective function during cholestasis, diabetes, liver regeneration, and cancer. To identify compounds that inhibit FXR signaling, GeneBLAzer FXR-UAS-bla HEK 293T cell line (Invitrogen, Carlsbad, CA) containing a beta-lactamase reporter gene under the control of a UAS response element was used to screen the Tox21 10K compound library. The cytotoxicity of the Tox21 compound library against the FXR-bla cell line was tested in parallel by measuring the cell viability using CellTiter-Glo assay in the same wells.\nTox21 Assay Protocol Summary:\nFXR-bla cells were dispensed at 5000 cells/5uL/well in 1536-well black wall/clear bottom plates using a Multidrop Combi (Thermo Fisher Scientific, Waltham, MA) dispenser. After the assay plates were incubated at 37 C and 5% CO2 for 5 h, 23 nL of compounds dissolved in DMSO, positive controls or DMSO only was transferred to the assay plate by a Pintool station (Kalypsys, San Diego, CA), followed by addition of 1 uL Chenodeoxycholic acid (50 uM, final concentration in the wells). The assay plates were incubated at 37C for 16 h. After 1 uL of LiveBLAzerTM B/G FRET substrate was added using a Bioraptr Flying Reagent Dispenser (FRD) workstation (Beckman Coulter, Indianapolis, IN), the plates were incubated at room temperature for 2 h, and fluorescence intensity was measured by an Envision plate reader (PerkinElmer, Shelton, CT). For cell viability readout that measures cytotoxicity, 4uL/well of CellTiter-Glo reagent was added into the assay plates using a Bioraptr FRD. After 30 min incubation at room temperature, the luminescence intensity in the plates was measured using a ViewLux plate reader (PerkinElmer)."}
{"smiles": "Brc1ccc(Oc2ccc(Br)cc2)cc1", "Potency": "inactive"}
{"smiles": "NC(=O)c1ncn([C@@H]2O[C@H](CO)[C@@H](O)[C@H]2O)n1", "Potency": "inactive"}
{"smiles": "CC/C=C(\\C(=O)N[C@@H]1C(=O)N2C(C(=O)OCOC(=O)C(C)(C)C)=C(COC(N)=O)CS[C@H]12)c1csc(N)n1", "Potency": "inactive"}
{"smiles": "CCCOCC(C)O", "note": "(stereo not given)", "Potency": "inactive"}
{"smiles": "O=[N+]([O-])c1cc(C(F)(F)F)ccc1Cl", "Potency": "inactive"}
{"smiles": "OCC(O)CS", "note": "(stereo not given)", "Potency": "inactive"}
{"smiles": "CC(COCC(C)OC(=O)c1ccccc1)OC(=O)c1ccccc1", "note": "(stereo not given)", "Potency": "inactive"}
{"smiles": "COc1c(Cl)ccc(Cl)c1C(=O)O", "Potency": "inactive"}
{"smiles": "O=C1C(N(CO)C(=O)NCO)N(CO)C(=O)N1CO", "note": "(stereo not given)", "Potency": "inactive"}
{"smiles": "CS(=O)(=O)c1ccc(Cl)cc1", "Potency": "inactive"}
{"smiles": "Cc1ccc(C)c(S(=O)(=O)O)c1", "Potency": "inactive"}
{"smiles": "O=C(c1ccccc1)c1ccc(O)c(O)c1O", "Potency": "inactive"}
{"smiles": "Cc1cccc(C)c1[N+](=O)[O-]", "activity change, negative = cytotoxicity": "1.93% (inactive)"}
{"smiles": "C=C1C[C@]23C[C@@]1(O)CC[C@H]2[C@@]12C=C[C@H](O)[C@@](C)(C(=O)O1)[C@H]2[C@@H]3C(=O)O", "Potency": "inactive"}
{"smiles": "Nc1cccc(C(F)(F)F)c1", "Potency": "inactive"}
{"smiles": "OCC(CO)(CO)CO", "Potency": "inactive"}
{"smiles": "CCCCC(=O)O", "Potency": "inactive"}
{"smiles": "C[n+]1ccn(CCO)c1", "Potency": "inactive"}
{"smiles": "CC(C)=CCC/C(C)=C/C=O", "Potency": "inactive"}
{"smiles": "COc1ccc2cc3[n+](cc2c1OC)CCc1cc2c(cc1-3)OCO2", "activity change, negative = cytotoxicity": "-3.25% (inactive)"}
{"smiles": "CC(=O)OC(C)(C)C1CC=C(C)CC1", "note": "(stereo not given)", "Potency": "inactive"}
{"smiles": "NC(=O)NC(N)=O", "Potency": "inactive"}
{"smiles": "Cc1ccc(C(C)C)cc1", "Potency": "inactive"}
{"smiles": "CC1(C)C(=O)N(Cl)C(=O)N1Cl", "Potency": "inactive"}
{"smiles": "Cc1ccncc1", "Potency": "inactive"}
{"smiles": "NC(N)=S", "Potency": "inactive"}
{"smiles": "CC(=O)CC(=O)N(C)C", "Potency": "inactive"}
{"smiles": "CCCCCNCCCCC", "Potency": "inactive"}
{"smiles": "NCCNCCNCCN", "Potency": "inactive"}
{"smiles": "Cc1cc(CC(=O)O)n(C)c1C(=O)c1ccc(Cl)cc1", "Potency": "inactive"}
{"smiles": "CC(C)(CO)CO", "Potency": "inactive"}
{"smiles": "C[Si](C)(C)N[Si](C)(C)C", "Potency": "inactive"}
{"smiles": "OC1CCCCC1", "Potency": "inactive"}
{"smiles": "CCc1cccc(O)c1", "Potency": "inactive"}
{"smiles": "CC1=CC(=O)CC(C)(C)C1", "Potency": "inactive"}
{"smiles": "O=c1c(O)c(-c2ccc(O)c(O)c2)oc2cc(O)cc(O)c12", "Potency": "inactive"}
{"smiles": "C=C(C)CC(C)(C)C", "Potency": "inactive"}
{"smiles": "Cc1cc(C)cc(O)c1", "Potency": "inactive"}
{"smiles": "O=c1n(CCCN2CCN(c3cccc(Cl)c3)CC2)nc2ccccn12", "Potency": "inactive"}
{"smiles": "CCCCCCC(=O)O", "Potency": "inactive"}
